According to PubChem BioAssay (Tox21):
Records with an inconclusive call do not appear. Active and inactive are the calls of the source. Unless noted, the call rests on the fitted dose curve.

Legend:
[1] = Nuclear factor erythroid 2-related factor 2/antioxidant responsive element (Nrf2/ARE) small molecule agonists: qHTS cell viability counter screen in human keratinocytes (AID 1919968; active means well fitted cell-killing curve with a large enough effect in the repeat runs; further: nearly all actives have a fitted effect of over 55% in size)
Outline: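 HaCaT ARE reporter line, 1,500 cells/well; 5 h settle, 37 C/5% CO2; cpd in DMSO pinned; 23 h exposure; CellTiter-Fluor, 1 h; fluorescence.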

[2] = Nuclear factor erythroid 2-related factor 2/antioxidant responsive element (Nrf2/ARE) small molecule agonists: luciferase reporter gene qHTS assay in human keratinocytes (AID 1919969); further: nearly all actives have a fitted effect of over 35% in size
[3] = G protein-coupled receptor (GPCR) small molecule agonists, calcium flux assay: HEK293 wild type cell line counter screen (AID 1920065)
Outline: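 Kinetic fluorescence at Ex/Em 480/540, recorded every second over 3 min, served as the read-out after compound addition. Each compound was tested at 15 concentrations in triplicate on cells pre-loaded with calcium dye for 1 h.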

[4] = p53 small molecule agonists, cell-based qHTS assay with human liver microsomes (AID 1963577);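 further: p53 response element beta-lactamase reporter cells with liver microsomes plus NADPH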
Outline: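 With metabolic activation: human liver microsomes (0.5 mg/mL final) plus NADPH (0.5 mg/mL final) added alongside compounds to p53RE-bla cells; 16 h 37 C exposure; beta-lactamase read by LiveBLAzer fluorescence.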

[5] = p53 small molecule agonists, cell-based qHTS assay with rat liver microsomes (AID 1963578)
Outline: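 Metabolic activation by rat liver microsomes and NADPH, each 0.5 mg/mL final, added right after compounds to p53RE-bla reporter cells (4,000/well, plated 5 h earlier). 16 h at 37 C, then LiveBLAzer substrate for 2 h at room temperature in the dark; fluorescence read-out.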

[6] = p53 small molecule agonists, cell-based qHTS assay with human liver microsomes: qHTS cell viability counter screen (AID 1963579); further: nearly all actives have a fitted effect of over 45% in size
Outline: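 Metabolic activation used human liver microsomes and NADPH, both 0.5 mg/mL final, over 16 hours at 37 C on p53RE-bla cells (4,000/well). Cytotoxicity measured by CellTiter-Glo luminescence, 30 min at room temperature.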

[7] = p53 small molecule agonists, cell-based qHTS assay with rat liver microsomes: qHTS cell viability counter screen (AID 1963580); further: nearly all actives have a fitted effect of over 45% in size
Outline: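 p53RE-bla HCT-116 cells (4,000/well) rested 5 h at 37 C, then given Tox21 compounds in DMSO with rat liver microsomes (0.5 mg/mL final) plus NADPH (0.5 mg/mL final) for 16 h at 37 C. Viability read by CellTiter-Glo luminescence after 30 min at room temperature.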

[8] = p53 small molecule agonists, cell-based qHTS assay: qHTS cell viability counter screen (AID 1963581); further: nearly all actives have a fitted effect of over 45% in size
Outline: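 HCT-116 p53RE-bla cells, 4,000/well, plated 5 h before compound pin transfer; 16 h at 37 C; bla substrate 2 h RT; then CellTiter-Glo, 30 min RT, luminescence.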

[9] = p53 small molecule agonists, cell-based qHTS assay (AID 1963582; active means well fitted activation curve with a large enough effect in the signal ratio in the repeat runs, not every such curve was filed as active; the % refers to the signal ratio)
Outline: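 Reporter line: p53RE-bla. Pre-incubation 5 h, 37 C, 5% CO2; compound (DMSO, pin tool) 16 h, 37 C; B/G FRET substrate 2 h RT; fluorescence intensity read.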

[10] = molecular target: 5-hydroxytryptamine receptor 2A (Homo sapiens) (UniProt P28223); assay: 5-hydroxytryptamine receptor 2A (HTR2A) small molecule antagonists, cell-based qHTS assay (AID 1963586); further: nearly all actives have a fitted effect of over 45% in size
Chain of 5-hydroxytryptamine receptor 2A (Homo sapiens) (P28223 whole entry, looked up): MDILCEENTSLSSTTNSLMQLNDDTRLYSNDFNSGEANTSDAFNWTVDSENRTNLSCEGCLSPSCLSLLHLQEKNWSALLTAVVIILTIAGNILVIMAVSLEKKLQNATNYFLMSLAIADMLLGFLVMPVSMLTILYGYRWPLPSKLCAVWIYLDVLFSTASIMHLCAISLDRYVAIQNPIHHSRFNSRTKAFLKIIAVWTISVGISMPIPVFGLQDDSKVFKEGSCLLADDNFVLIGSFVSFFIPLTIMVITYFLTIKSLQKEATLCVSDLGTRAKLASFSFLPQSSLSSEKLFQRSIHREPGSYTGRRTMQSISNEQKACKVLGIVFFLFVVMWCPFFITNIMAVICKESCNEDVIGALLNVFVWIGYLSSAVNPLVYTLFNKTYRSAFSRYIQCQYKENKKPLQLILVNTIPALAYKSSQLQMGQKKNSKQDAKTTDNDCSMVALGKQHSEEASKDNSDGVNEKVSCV
Outline: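 Antagonist-mode intracellular calcium assay: DOI (4 nM) added after 5 min compound pre-incubation at room temperature to dye-loaded HTR2A-CHO cells. Fluorescence followed for 3 min, sampled every second.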

[11] = molecular target: 5-hydroxytryptamine receptor 2A (Homo sapiens) (UniProt P28223); assay: 5-hydroxytryptamine receptor 2A (HTR2A) small molecule agonists, cell-based qHTS assay (AID 1963587); further: nearly all actives have a fitted effect of over 30% in size
Outline: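 HTR2A-CHO cells, plated 18 h at 37 C/5% CO2, dye-loaded 1 h at 37 C; compounds in DMSO added by pin tool (agonist mode). Intracellular calcium flux read as kinetic fluorescence on FDSS over 2 min at 1 s intervals.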

[12] = molecular target: Muscarinic acetylcholine receptor M1 (Homo sapiens) (UniProt P11229); assay: Cholinergic receptor muscarinic 1 (CHRM1) small molecule antagonists, cell-based qHTS assay (AID 1963588); further: nearly all actives have a fitted effect of over 40% in size
Chain of Muscarinic acetylcholine receptor M1 (Homo sapiens) (P11229 whole entry, looked up): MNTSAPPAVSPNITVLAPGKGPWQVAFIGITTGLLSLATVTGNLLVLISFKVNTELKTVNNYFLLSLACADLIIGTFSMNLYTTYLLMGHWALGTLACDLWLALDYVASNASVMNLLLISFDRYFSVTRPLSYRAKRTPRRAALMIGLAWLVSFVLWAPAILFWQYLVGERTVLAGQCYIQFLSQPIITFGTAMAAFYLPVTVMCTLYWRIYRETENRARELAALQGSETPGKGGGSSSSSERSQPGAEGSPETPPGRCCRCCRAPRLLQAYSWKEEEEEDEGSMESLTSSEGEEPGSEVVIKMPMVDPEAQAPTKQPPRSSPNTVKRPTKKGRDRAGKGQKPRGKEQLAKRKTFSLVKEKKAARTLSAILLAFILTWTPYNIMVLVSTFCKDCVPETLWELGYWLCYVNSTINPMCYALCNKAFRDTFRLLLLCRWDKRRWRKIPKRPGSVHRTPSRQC
Outline: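 CHRM1-CHO calcium-flux assay, antagonist mode. Cells were seeded 18 h, dye-loaded 1 h at 37 C and given compound for 5 min at RT, then acetylcholine was added at 50nM. FDSS fluorescence was read 3 min; 15 concentrations, three runs.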

[13] = molecular target: Muscarinic acetylcholine receptor M1 (Homo sapiens) (UniProt P11229); assay: Cholinergic receptor muscarinic 1 (CHRM1) small molecule agonists, cell-based qHTS assay (AID 1963589); further: nearly all actives have a fitted effect of over 35% in size
Outline: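 Human M1 in stable CHO line; 18 h plating, 1 h dye load 37 C; cpd added (agonist mode); Ca2+ fluorescence kinetic read, 1 s intervals; 15 conc, 3 runs.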

[14] = cAMP Responsive Elements (CRE) small molecule antagonists, cell-based qHTS assay (AID 1963591; active means well fitted inhibition curve with a large enough effect in the signal ratio in the repeat runs, not every such curve was filed as active; the % refers to the signal ratio)
Outline: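 Beta-lactamase reporter read by FRET substrate (LiveBLAzer B/G) after 2 h at room temperature. CRE-bla HEK293T cells had received compound plus 0.25 uM (final) NKH477 for 3 h at 37 °C.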

[15] = molecular target: Beta-2 adrenergic receptor (Homo sapiens) (UniProt P07550); assay: Adrenergic beta2 receptor (ADRB2) small molecule antagonists, cell-based qHTS assay (AID 1963592); further: series mostly up to about 92 µM; nearly all actives have a fitted effect of over 50% in size
Chain of Beta-2 adrenergic receptor (Homo sapiens) (P07550 whole entry, looked up): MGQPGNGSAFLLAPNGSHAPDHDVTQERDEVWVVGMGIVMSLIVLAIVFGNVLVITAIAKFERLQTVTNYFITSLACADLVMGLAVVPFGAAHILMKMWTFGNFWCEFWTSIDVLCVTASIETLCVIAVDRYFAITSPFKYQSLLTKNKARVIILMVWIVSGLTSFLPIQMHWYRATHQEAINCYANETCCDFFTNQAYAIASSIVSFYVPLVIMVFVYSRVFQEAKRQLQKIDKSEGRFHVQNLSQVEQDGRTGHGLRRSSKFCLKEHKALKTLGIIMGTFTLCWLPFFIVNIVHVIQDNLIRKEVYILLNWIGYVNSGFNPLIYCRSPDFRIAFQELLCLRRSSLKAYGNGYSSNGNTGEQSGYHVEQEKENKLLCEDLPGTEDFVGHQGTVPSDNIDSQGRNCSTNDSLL
Outline: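 Cells (CHO, stable ADRB2 overexpression) incubated 18-20hr at 37C; compounds added from DMSO; agonist mix (1nM isoproterenol, 100uM IBMX, 25uM Ro-20-1724) added; 0.5hr RT; d2-cAMP and anti-cAMP-cryptate added; 1hr RT; 665/615 nm read.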

[16] = molecular target: D(2) dopamine receptor (Homo sapiens) (UniProt P14416); assay: Dopamine D2 receptor (DRD2) small molecule agonists, cell-based qHTS assay (AID 1963594); further: nearly all actives have a fitted effect of over 35% in size
Chain of D(2) dopamine receptor (Homo sapiens) (P14416 whole entry, looked up): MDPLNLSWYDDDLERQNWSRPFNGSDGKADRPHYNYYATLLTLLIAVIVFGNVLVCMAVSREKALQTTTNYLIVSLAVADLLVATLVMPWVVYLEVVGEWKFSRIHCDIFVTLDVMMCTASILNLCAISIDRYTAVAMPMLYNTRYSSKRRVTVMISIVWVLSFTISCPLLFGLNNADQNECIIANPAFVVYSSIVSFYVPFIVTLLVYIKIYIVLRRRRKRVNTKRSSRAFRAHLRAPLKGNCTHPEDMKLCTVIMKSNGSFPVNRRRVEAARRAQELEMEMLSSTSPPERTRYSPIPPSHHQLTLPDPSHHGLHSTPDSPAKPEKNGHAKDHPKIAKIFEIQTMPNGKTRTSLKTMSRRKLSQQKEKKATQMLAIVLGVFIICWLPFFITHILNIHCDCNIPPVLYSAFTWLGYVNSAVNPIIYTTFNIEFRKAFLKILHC
Outline: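 HEK293 cells stably expressing DRD2 were cultured 24 h at 37 C, then given Ro20-1724 (0.1 mM final) and compounds for 10 min at room temperature. NKH477 (200nM) was then added for 30 min. cAMP was read by HTRF.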

[17] = molecular target: D(2) dopamine receptor (Homo sapiens) (UniProt P14416); assay: Dopamine D2 receptor (DRD2) small molecule antagonists, cell-based qHTS assay (AID 1963595; active means well fitted inhibition curve with a large enough effect in the signal ratio in the repeat runs, with a control signal flat; the % refers to the signal ratio)
Outline: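 In this cell-based antagonist screen, compounds act for 10 min at room temperature before a 30 min challenge with 12 nM quinpirole and 200 nM NKH477. cAMP is quantified by HTRF competition in DRD2-HEK293 cells containing 0.1 mM Ro20-1724.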

[18] = cAMP Responsive Elements (CRE) small molecule agonists, cell-based qHTS assay (AID 1963590)
Outline: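 HEK 293T CRE-bla, 2,000 cells/well, 18 h preincubation 37 C/5% CO2; cpds (DMSO) pinned, 3 h; LiveBLAzer B/G FRET substrate, 2 h RT.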

[19] = molecular target: Beta-2 adrenergic receptor (Homo sapiens) (UniProt P07550); assay: Adrenergic beta2 receptor (ADRB2) small molecule agonists, cell-based qHTS assay (AID 1963593);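 further: CHO cells stably overexpressing human ADRB2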
Outline: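 CHO cells stably over-expressing ADRB2 were plated overnight at 37C, then dosed with compounds plus a stimulation mix containing 100uM IBMX and 25uM Ro-20-1724 for 0.5hr at room temperature. cAMP was measured by HTRF competition, 1hr.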

Measured: Potency

COc1ccc(N=[N+]([O-])c2ccc(OC)cc2)cc1
inactive: [1] | [2] | [3] | [4] | [5] | [6] | [7] | [8] | [9] | [10] | [11] | [12] | [13] | [14] | [15] | [16] | [17]

CC1=CC(C)C(C=O)CC1 (stereo unspecified)
inactive: [1] | [2] | [3] | [4] | [5] | [6] | [7] | [8] | [9] | [10] | [11] | [12] | [13] | [18] | [14] | [15] | [19] | [16] | [17]

COc1cc(C=O)ccc1OC(=O)C(C)C
inactive: [1] | [2] | [3] | [4] | [5] | [6] | [7] | [8] | [10] | [11] | [12] | [13] | [18] | [14] | [15] | [19] | [16] | [17]

CCCCC1CCC(=O)O1 (stereo unspecified)
inactive: [1] | [2] | [3] | [4] | [5] | [6] | [7] | [8] | [9] | [10] | [11] | [12] | [13] | [18] | [14] | [15] | [16] | [17]

CC(C)OC(=O)CCCCC(=O)OC(C)C
inactive: [1] | [2] | [3] | [4] | [5] | [6] | [7] | [8] | [9] | [10] | [11] | [12] | [13] | [18] | [14] | [15] | [16] | [17]

O=C(O)c1cc(N=Nc2ccc(S(=O)(=O)Nc3ccccn3)cc2)ccc1O
inactive: [1] | [2] | [3] | [4] | [5] | [6] | [7] | [8] | [9] | [18] | [14] | [15] | [19]

Cc1cnccn1
inactive: [1] | [2] | [3] | [4] | [5] | [6] | [7] | [8] | [9] | [10] | [11] | [12] | [13] | [18] | [14] | [15] | [16] | [17]

Nc1ccc(S(=O)(=O)Nc2ccc(Cl)nn2)cc1
inactive: [1] | [2] | [3] | [4] | [5] | [6] | [7] | [8] | [9] | [10] | [11] | [13] | [18] | [14] | [15] | [17]

c1ccc(CSCc2ccccc2)cc1
inactive: [1] | [2] | [3] | [4] | [5] | [6] | [7] | [8] | [9] | [10] | [11] | [12] | [18] | [14] | [15] | [19] | [16] | [17]

Cc1cccc(C)c1NC(=O)CC12CCCN1CCC2
inactive: [1] | [2] | [3] | [4] | [5] | [6] | [7] | [8] | [9] | [10] | [11] | [12] | [13] | [18] | [14] | [15] | [16]

O=C1CCC(=O)O1
inactive: [1] | [2] | [3] | [4] | [5] | [6] | [7] | [8] | [9] | [10] | [11] | [12] | [13] | [18] | [14] | [15] | [19] | [16] | [17]

COS(=O)(=O)O
inactive: [1] | [2] | [3] | [4] | [5] | [6] | [7] | [8] | [9] | [10] | [11] | [12] | [13] | [15] | [16] | [17]

Cc1cc(N)no1
inactive: [1] | [2] | [3] | [4] | [5] | [6] | [7] | [9] | [10] | [11] | [12] | [13] | [18] | [14] | [15]

O=c1[nH]c2ccc(Cl)cc2o1
inactive: [1] | [2] | [3] | [4] | [5] | [6] | [7] | [8] | [9] | [10] | [11] | [12] | [13] | [18] | [14] | [15] | [16] | [17]

Nc1cc(-c2ccncc2)c[nH]c1=O
inactive: [1] | [2] | [3] | [4] | [5] | [6] | [7] | [8] | [9] | [18] | [14] | [15] | [19] | [16] | [17]

C/C=C/C(=O)CCCC
inactive: [1] | [2] | [3] | [4] | [5] | [6] | [7] | [8] | [9] | [10] | [12] | [13] | [18] | [14] | [15] | [16]
